According to PubChem BioAssay:
Where “and” joins values, the source holds several entries; their conditions need not be identical. Equal entries are not always repeated. Calls of active or inactive are those of the source.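 Rule for the calls, unless noted: active = thallium flux through the channel raised or lowered by more than 3 SD from vehicle-only wells, actives on both sides; inactive = the rest.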

Columns and labels:
[1] = test system: Hepatitis C virus NS3 helicase; assay: HCV NS3 helicase inhibitors, primary screen, biochemical, fluorescence polarization, NIH Clinical Collection (AID 743270; call rule not given here); conditions: NS3 helicase binding to Cy5-dT15 DNA, stronger effect = higher value, concentration not given here
[2] = target: Single-stranded DNA-binding protein (Escherichia coli (strain K12)) (UniProt P0AGE0); assay: E. coli SSB displacement from DNA, counter-screen for HCV NS3 helicase inhibitor project, biochemical, fluorescence polarization, NIH Clinical Collection (AID 743271; in the data active = inhibition above about 28%); conditions: stronger effect = higher value, concentration not given here
[3] = fluorescence interference in NS3h assay format, artefact control for HCV NS3 helicase inhibitor project, biochemical, NIH Clinical Collection (AID 743272; call rule not given here;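 note: HCV NS3 helicase with a Cy5 labelled single stranded DNA probe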); conditions: fluorescence interference counterscreen, stronger effect = lower value
[4] = stimulators of nuclear beta-catenin in C2C12, primary screen, imaging, WNT3A-conditioned medium, mouse C2C12, NPC library (AID 1117326; in the data active = nuclear beta-catenin stimulation mostly above about 4.2%, no sharp cut-off; inactive = mostly below about 10%); conditions: stronger effect = higher value
[5] = stimulators of insulin release from INS-1E, primary screen, cell-based, 5 mM glucose, NPC library (AID 1117329;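 active = compound raises insulin release from rat beta cells at 5 mM glucose, no numeric limit stated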); conditions: rat INS-1E insulin secretion, at 10 µM, stronger effect = higher value
[6] = growth inhibition of GSK3B-pretreated HCT116 cells – cell-based, CellTiter-Glo, 0.2 to 20 µM (AID 1117336;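 active = compounds lowering colon cancer cell viability after pretreatment blocking the GSK3B kinase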); conditions: HCT116 viability after GSK3B inhibitor, at 20 µM, stronger effect = higher value
[7] = inhibition of endothelial tube formation, primary screen, imaging, VEGF stimulated, CD31 staining, tube area, NPC library (AID 1117340;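 active = compound that reduces growth-factor-driven endothelial tube area in a mixed cell culture, no cutoff stated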); conditions: VEGF-stimulated ADSC/ECFC co-culture, at 10 µM, stronger effect = higher value
[8] = glucagon-like peptide 1 release enhancers, primary assay, NCI-H716 cell line, NPC library (AID 1117341;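 active = compound raises GLP1 secretion from the human gut endocrine cells, with no numeric limit stated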); conditions: NCI-H716 cells, at 10 µM, stronger effect = higher value
[9] = HCT116 colon cancer cell growth inhibition, primary screen, CellTiter-Glo luminescence, NPC library (AID 1117342;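 active = compounds that lower survival of HCT116 colon cancer cells in the luminescence readout, no numeric limit stated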); conditions: at 20 µM (top of the series)
[10] = CellTiter-Glo luminescent readout of SW480 viability loss, NPC library primary (AID 1117343;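 active = compounds that lower viability of the colon cancer cells in the luminescence readout, with no numeric limit stated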); conditions: CellTiter-Glo luminescence; at 20 µM (top of the series)
[11] = decreased DLD-1 cellular survival, CellTiter-Glo luminescent readout, NPC compound collection, primary HTS (AID 1117346;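 active = compounds that lower survival of DLD-1 colon cancer cells in the luminescence readout, no cutoff given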); conditions: DLD-1 viability, CellTiter-Glo luminescence; at 20 µM (top of the series)
[12] = target: 6-phosphogluconate dehydrogenase, decarboxylating (Homo sapiens) (UniProt P52209); assay: 6PGD enzyme inhibitors, primary screen, biochemical, human, recombinant enzyme, NADPH absorbance (AID 1159550;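 active = at least 20% inhibition of 6-phosphogluconate dehydrogenase activity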); conditions: recombinant 6PGD, NADPH absorbance 341 nm; at 10 µM; stronger effect = higher value
Sequence of 6-phosphogluconate dehydrogenase, decarboxylating (Homo sapiens) (P52209 whole entry, looked up): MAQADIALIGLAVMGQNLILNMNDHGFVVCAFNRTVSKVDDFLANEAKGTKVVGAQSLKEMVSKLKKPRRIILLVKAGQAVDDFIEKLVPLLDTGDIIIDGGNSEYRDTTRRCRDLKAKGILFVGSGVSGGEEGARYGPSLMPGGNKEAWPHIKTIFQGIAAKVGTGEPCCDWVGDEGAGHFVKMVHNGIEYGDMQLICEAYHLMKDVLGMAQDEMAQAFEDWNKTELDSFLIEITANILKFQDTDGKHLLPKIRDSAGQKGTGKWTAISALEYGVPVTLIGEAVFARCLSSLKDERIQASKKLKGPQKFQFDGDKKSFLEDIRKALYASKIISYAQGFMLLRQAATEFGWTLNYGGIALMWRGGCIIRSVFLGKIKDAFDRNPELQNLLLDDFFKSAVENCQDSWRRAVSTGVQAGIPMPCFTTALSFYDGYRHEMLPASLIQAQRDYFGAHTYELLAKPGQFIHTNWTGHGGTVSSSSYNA

[13] = differential killing of epithelial or mesenchymal cells, primary screen, imaging, PC-3E GFP, TEM4-18 mCherry, co-culture (AID 1345086;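 active = compounds killing one labelled cell type while sparing the other, by normalised counts and ratio limits, not self-fluorescent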;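 for all read-outs here: cells exposed to compound for 72 h before imaging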;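 for red/green cell ratio (normalised): normalised mesenchymal count divided by normalised epithelial count so high means epithelial killing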); conditions: imaging cell counts, at 1 µM; for red/green cell ratio (normalised): actives lie on both sides, counts scaled to control wells, 1 = unselective
[14] = survival rescue of mitochondrial mutant cells in low glucose, primary screen, MELAS cybrids, Rieske KO mouse fibroblasts, CellTiter-Glo (AID 1508586;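 active = mean z-score across replicates of 1.96 or higher in either the MELAS or the Rieske mutant cell line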;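 note: z relative to plate mean and SD of compound and empty wells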)
[15] = target: NAD(+) hydrolase SARM1 (Homo sapiens) (UniProt Q6SZW1); assay: SARM1 TIR NADase inhibitors, cell lysate, NAD-Glo luminescence (AID 1508614;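 active = compound whose remaining NAD level is above about 45 nM, limit read from the data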;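 note: higher remaining NAD means stronger inhibition of SARM1 NADase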); conditions: SAM-TIR HEK293T lysate NADase, at 1 µM, stronger effect = higher value
Sequence of NAD(+) hydrolase SARM1 (Homo sapiens) (Q6SZW1 whole entry, looked up, the tested form may be a part): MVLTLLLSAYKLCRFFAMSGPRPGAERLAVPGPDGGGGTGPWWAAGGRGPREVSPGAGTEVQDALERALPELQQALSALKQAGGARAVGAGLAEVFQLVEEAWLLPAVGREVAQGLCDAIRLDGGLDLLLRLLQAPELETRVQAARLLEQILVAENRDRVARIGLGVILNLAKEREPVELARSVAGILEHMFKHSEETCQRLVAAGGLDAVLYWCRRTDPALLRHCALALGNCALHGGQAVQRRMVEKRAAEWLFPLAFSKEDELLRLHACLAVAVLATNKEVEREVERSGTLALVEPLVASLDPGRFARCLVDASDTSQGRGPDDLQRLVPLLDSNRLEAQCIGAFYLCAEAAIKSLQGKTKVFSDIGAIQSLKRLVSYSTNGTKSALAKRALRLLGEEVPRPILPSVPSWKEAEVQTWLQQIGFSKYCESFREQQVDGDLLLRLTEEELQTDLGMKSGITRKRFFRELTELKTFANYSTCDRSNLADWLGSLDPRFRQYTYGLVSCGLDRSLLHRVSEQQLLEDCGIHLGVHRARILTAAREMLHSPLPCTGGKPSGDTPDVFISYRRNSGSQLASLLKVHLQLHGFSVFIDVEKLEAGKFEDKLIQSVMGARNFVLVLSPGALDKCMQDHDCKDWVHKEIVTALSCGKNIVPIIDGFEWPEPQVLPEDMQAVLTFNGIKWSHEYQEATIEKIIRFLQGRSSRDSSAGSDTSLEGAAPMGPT

[16] = target: Mitogen-activated protein kinase 7 (Homo sapiens) (UniProt Q13164); assay: ERK5 transactivation activators in reporter cells, primary screen, cell-based, HTS (AID 1508626;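 active = luciferase signal above three times the same-plate solvent-only control wells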;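 note: luciferase driven by Gal4-ERK5 fusion binding five Gal4 sites before minimal TATA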); conditions: HeLa Gal4-ERK5 transactivation, 18 h, at 5 µM, stronger effect = higher value
Sequence of Mitogen-activated protein kinase 7 (Homo sapiens) (Q13164 whole entry, looked up, the tested form may be a part): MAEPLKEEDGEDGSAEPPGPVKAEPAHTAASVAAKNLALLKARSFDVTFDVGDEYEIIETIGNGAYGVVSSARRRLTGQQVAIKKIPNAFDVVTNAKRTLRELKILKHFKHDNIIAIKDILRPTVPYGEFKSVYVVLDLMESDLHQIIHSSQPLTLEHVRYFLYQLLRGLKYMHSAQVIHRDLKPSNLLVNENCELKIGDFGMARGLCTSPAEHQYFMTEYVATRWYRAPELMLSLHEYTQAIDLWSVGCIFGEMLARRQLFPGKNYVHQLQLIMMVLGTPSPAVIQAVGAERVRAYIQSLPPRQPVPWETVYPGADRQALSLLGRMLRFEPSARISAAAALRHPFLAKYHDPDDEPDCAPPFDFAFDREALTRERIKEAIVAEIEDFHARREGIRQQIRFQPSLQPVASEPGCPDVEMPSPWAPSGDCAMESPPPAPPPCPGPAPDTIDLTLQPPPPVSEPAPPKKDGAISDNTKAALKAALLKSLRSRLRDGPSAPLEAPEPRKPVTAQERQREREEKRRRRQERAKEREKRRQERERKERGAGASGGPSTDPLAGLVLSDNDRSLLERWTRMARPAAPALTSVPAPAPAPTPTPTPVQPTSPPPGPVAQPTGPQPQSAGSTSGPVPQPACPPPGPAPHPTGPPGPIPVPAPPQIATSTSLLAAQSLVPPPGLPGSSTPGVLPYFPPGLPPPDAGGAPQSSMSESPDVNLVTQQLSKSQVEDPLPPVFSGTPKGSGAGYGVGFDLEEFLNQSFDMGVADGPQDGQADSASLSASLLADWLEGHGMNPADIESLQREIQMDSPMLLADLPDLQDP

F380Y = assay: modulators of BK channel variants, profiling panel, selectivity assay, cell-based, U2OS BacMam, thallium flux, beta subunits (AID 1259406); conditions: at 30 µM;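 note: initial slope of Thallos dye fluorescence rise after thallium is added; log ratio against the mean of 0.3% DMSO vehicle wells on the same plate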
F380Y/beta2Delta = assay: as above; conditions: at 30 µM
[17] = target: Calcium-activated potassium channel subunit alpha-1 (Homo sapiens) + Leucine-rich repeat-containing protein 26 (Homo sapiens) (UniProt Q12791+Q2I0M4); assay: as above; conditions: F380Y/Slo1WT/gamma1, at 30 µM
Sequence of Calcium-activated potassium channel subunit alpha-1 (Homo sapiens) + Leucine-rich repeat-containing protein 26 (Homo sapiens) (Q2I0M4 whole entry, looked up, one chain of several): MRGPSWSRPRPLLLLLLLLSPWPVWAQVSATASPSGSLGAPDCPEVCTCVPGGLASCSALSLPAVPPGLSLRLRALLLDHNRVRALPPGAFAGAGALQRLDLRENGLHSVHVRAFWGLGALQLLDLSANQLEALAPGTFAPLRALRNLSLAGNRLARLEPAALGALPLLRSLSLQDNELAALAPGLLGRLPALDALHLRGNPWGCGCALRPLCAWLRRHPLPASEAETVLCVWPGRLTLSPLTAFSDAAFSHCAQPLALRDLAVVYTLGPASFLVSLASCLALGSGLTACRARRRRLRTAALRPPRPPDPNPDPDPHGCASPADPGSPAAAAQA

[18] = sensitizers of A549 cells to miR-34 induction, primary screen, imaging, A549 dox-inducible miR-34, nuclei and caspase counts (AID 1347080;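 active = compounds whose cell count with miR-34 switched on is under 0.7 times the count with it off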); conditions: A549 miR-34 inducible, Hoechst nuclei count, 48 h
[19] = measured here: epithelial PC-3E GFP cell survival
[20] = measured here: mesenchymal TEM4-18 mCherry cell survival
[21] = MELAS cybrid survival, CellTiter-Glo 48 h, stronger effect = higher value
[22] = Rieske KO mouse fibroblast survival, CellTiter-Glo 72 h

CN(C)CCOC(C)(c1ccccc1)c1ccccn1 (configuration not stated)
inactive: inhibition [1] -0.4% | inhibition [2] -0.87% | fluorescence ratio [3] 1.06 | nuclear beta-catenin stimulation ([4]; at 10 µM) 1.1% | insulin secretion stimulation [5] 11.2% | viability decrease [6] 7.4% | tube area decrease [7] -15.5% | GLP1 secretion stimulation [8] 1% | inhibition of viability [9] 22.7% | viability decrease (inhibition) [10] 28.1% | viability decrease (inhibition) [11] -4.8% | inhibition [12] 1.67% | red/green cell ratio (normalised) [13] 1.11 | z-score [14, 21] 0.438 and -0.212 and 0.265 | remaining NAD [15] 10 nM | luciferase signal [16] 124 AU | log fold change Tl+ flux (F380Y) -0.0291 | log fold change Tl+ flux (F380Y/beta2Delta) -0.0218 | log fold change Tl+ flux [17] -0.0144
-0.9%: nuclear beta-catenin stimulation ([4]; stimulation, at 2 µM)
1.38: normalised cell number [13, 19]
1.53: normalised cell number [13, 20]
-0.4 and -0.135 and 0.109: z-score [14, 22]

CCCCC1=NC2(CCCC2)C(=O)N1Cc1ccc(-c2ccccc2-c2nn[nH]n2)cc1
1.18: normalised cell number [13, 20]
-0.504: z-score [14, 22]
0.1%: nuclear beta-catenin stimulation ([4]; stimulation, at 2 µM)
7090 and 11900: cell count ([18]; measured here: total cells with miR-34 induction, stronger effect = lower value)
1.55 and 6.32: fold change ([18]; measured here: relative caspase fold change +Dox/-Dox)
0.82: normalised cell number [13, 19]
inactive: inhibition [1] -3.56% | inhibition [2] 3.75% | fluorescence ratio [3] 1.03 | nuclear beta-catenin stimulation ([4]; at 10 µM) 1.9% | insulin secretion stimulation [5] 1.8% | viability decrease [6] -43% | tube area decrease [7] -17.7% | GLP1 secretion stimulation [8] -0.1% | inhibition of viability [9] -0.43% | viability decrease (inhibition) [10] -11.7% | viability decrease (inhibition) [11] -12.4% | inhibition [12] -3.55% | red/green cell ratio (normalised) [13] 1.43 | fold change ([18]; stronger effect = lower value, cell number ratio, induced over uninduced) 0.939 and 0.866 | z-score [14, 21] -0.829 | remaining NAD [15] 10 nM | luciferase signal [16] 56 AU | log fold change Tl+ flux (F380Y) 0.0685 | log fold change Tl+ flux (F380Y/beta2Delta) 0.0508 | log fold change Tl+ flux [17] -0.00804
7550 and 13800: cell count ([18]; measured here: total cells without miR-34 induction)

Nc1nc(N)c2nc(-c3ccccc3)c(N)nc2n1
4.7%: nuclear beta-catenin stimulation ([4]; stimulation, at 2 µM)
inactive: inhibition [1] 7.73% | inhibition [2] 7.91% | fluorescence ratio [3] 0.9 | nuclear beta-catenin stimulation ([4]; at 10 µM) 17.3% | insulin secretion stimulation [5] -0.7% | tube area decrease [7] 10.4% | GLP1 secretion stimulation [8] 2.6% | viability decrease (inhibition) [11] 0.75% | inhibition [12] 13.3% | red/green cell ratio (normalised) [13] 1.25 | z-score [14, 21] -0.205 and 1.1 | remaining NAD [15] 10 nM | luciferase signal [16] 48 AU | log fold change Tl+ flux (F380Y) 0.00573 | log fold change Tl+ flux (F380Y/beta2Delta) 0.0397 | log fold change Tl+ flux [17] 0.00721
-0.161 and 0.254: z-score [14, 22]
1: normalised cell number [13, 19]
1.25: normalised cell number [13, 20]
active: viability decrease [6] 91.2% | inhibition of viability [9] 83% | viability decrease (inhibition) [10] 75.8%

CN(C)C(=O)Oc1ccc[n+](C)c1
inactive: inhibition [1] 0.45% | inhibition [2] 0.29% | fluorescence ratio [3] 0.97 | nuclear beta-catenin stimulation ([4]; at 10 µM) 0.1% | insulin secretion stimulation [5] 0.95% | viability decrease [6] 10.7% | tube area decrease [7] -21.1% | GLP1 secretion stimulation [8] -3.2% | inhibition of viability [9] -1% | viability decrease (inhibition) [10] -8.3% | viability decrease (inhibition) [11] -12.1% | inhibition [12] -7.31% | red/green cell ratio (normalised) [13] 1.32 | z-score [14, 21] 0.178 and 0.175 | remaining NAD [15] 10 nM | luciferase signal [16] 48 AU | log fold change Tl+ flux (F380Y) -0.00126 | log fold change Tl+ flux (F380Y/beta2Delta) -0.0385 | log fold change Tl+ flux [17] 0.0382
0.0482 and -0.383: z-score [14, 22]
1.15: normalised cell number [13, 19]
1.53: normalised cell number [13, 20]
10.5%: nuclear beta-catenin stimulation ([4]; stimulation, at 2 µM)

CCCNC(=O)NS(=O)(=O)c1ccc(Cl)cc1
-0.188 and -0.232: z-score [14, 22]
inactive: inhibition [1] -2.27% | inhibition [2] 1.05% | fluorescence ratio [3] 0.96 | nuclear beta-catenin stimulation ([4]; at 10 µM) 4.6% | insulin secretion stimulation [5] 1.5% | viability decrease [6] 4.6% | tube area decrease [7] -1.2% | GLP1 secretion stimulation [8] 6.4% | inhibition of viability [9] 2.7% | viability decrease (inhibition) [10] -4.3% | viability decrease (inhibition) [11] -8.8% | inhibition [12] 14.6% | red/green cell ratio (normalised) [13] 1.2 | z-score [14, 21] -0.244 and -0.535 | remaining NAD [15] 10 nM | log fold change Tl+ flux (F380Y) -0.0312 | log fold change Tl+ flux (F380Y/beta2Delta) -0.00553 | log fold change Tl+ flux [17] -0.0083
active: luciferase signal [16] 276 AU
1.08: normalised cell number [13, 19]
1.29: normalised cell number [13, 20]
8.3%: nuclear beta-catenin stimulation ([4]; stimulation, at 2 µM)

CC(=O)Nc1nnc(S(N)(=O)=O)s1
0.92: normalised cell number [13, 19]
0.11: z-score [14, 22]
-0.2%: nuclear beta-catenin stimulation ([4]; stimulation, at 2 µM)
inactive: inhibition [1] -1.36% | inhibition [2] -2% | fluorescence ratio [3] 0.98 | nuclear beta-catenin stimulation ([4]; at 10 µM) 0.1% | insulin secretion stimulation [5] -1.1% | viability decrease [6] -1.8% | tube area decrease [7] -16.7% | GLP1 secretion stimulation [8] 1.4% | inhibition of viability [9] 1.7% | viability decrease (inhibition) [10] 31.5% | viability decrease (inhibition) [11] 6.2% | inhibition [12] -4.83% | red/green cell ratio (normalised) [13] 1.26 | z-score [14, 21] -0.627 | remaining NAD [15] 10 nM | luciferase signal [16] 44 AU | log fold change Tl+ flux (F380Y) 0.0439 | log fold change Tl+ flux (F380Y/beta2Delta) 0.0368 | log fold change Tl+ flux [17] -0.0199
1.17: normalised cell number [13, 20]
